# Results: paper PMC7862700, “An all-to-all approach to the identification of sequence-specific readers for epigenetic DNA modifications on cytosine”
# What was measured:
# Experiment in all cases: DAPPL (digital affinity profiling via proximity ligation, sequencing); 10 mM Tris-HCl pH 7.5, 50 mM NaCl, 1 mM DTT, 4% glycerol, room temperature, 30 min; GST-TFs on glutathione beads, 16-mer random dsDNA library, 0.1% formaldehyde crosslink after washing; high values mean tight binding
# FEV = target: T1, FEV (Homo sapiens, UniProt Q99581 1-238); settings: protein: recombinant; tags: N-terminal GST; dsDNA, one strand shown
# T1 sequence: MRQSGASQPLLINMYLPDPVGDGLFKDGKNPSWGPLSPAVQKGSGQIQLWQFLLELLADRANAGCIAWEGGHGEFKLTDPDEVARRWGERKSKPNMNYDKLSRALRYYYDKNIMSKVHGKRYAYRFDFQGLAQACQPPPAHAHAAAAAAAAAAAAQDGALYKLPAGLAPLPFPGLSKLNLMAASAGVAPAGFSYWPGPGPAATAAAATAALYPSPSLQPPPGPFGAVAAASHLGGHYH
# Outline: (§1)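 Human transcription factors were made in yeast as GST fusions, captured on glutathione beads and barcoded with DNA. With a tag-only sample included, the pool was incubated with 200 nmole of a random double-stranded 16-mer DNA library in Tris/NaCl/DTT/glycerol buffer at room temperature for 30 min, then crosslinked with 0.1% formaldehyde after washing, ligated by proximity, amplified and sequenced. For binding signal, each hexamer's read frequency for a factor is divided by its frequency for the tag-only sample.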
# ETV5 = ETV5 (Homo sapiens, UniProt P41161 1-510); settings: protein: recombinant; tags: N-terminal GST; dsDNA, one strand shown
# Sequence of ETV5 (P41161 whole entry): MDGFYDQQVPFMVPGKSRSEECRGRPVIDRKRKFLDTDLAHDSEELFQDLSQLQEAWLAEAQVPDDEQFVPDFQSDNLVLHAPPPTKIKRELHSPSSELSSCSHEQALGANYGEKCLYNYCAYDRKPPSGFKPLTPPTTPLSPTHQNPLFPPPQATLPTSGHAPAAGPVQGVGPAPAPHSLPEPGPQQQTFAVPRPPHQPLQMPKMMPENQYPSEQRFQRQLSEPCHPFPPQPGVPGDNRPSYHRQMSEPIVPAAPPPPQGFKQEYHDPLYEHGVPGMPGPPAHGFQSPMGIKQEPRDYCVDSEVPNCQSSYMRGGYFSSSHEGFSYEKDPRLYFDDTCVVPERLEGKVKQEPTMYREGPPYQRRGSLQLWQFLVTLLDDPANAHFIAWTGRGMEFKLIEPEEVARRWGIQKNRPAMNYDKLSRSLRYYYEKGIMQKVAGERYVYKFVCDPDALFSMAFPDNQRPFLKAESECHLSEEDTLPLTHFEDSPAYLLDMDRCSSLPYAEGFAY
# Outline: as §1
# HSF1 = HSF1 (Homo sapiens, UniProt Q00613 1-529); settings: protein: recombinant; tags: N-terminal GST; chain copies: 3; dsDNA, one strand shown
# Sequence of HSF1 (Q00613 whole entry): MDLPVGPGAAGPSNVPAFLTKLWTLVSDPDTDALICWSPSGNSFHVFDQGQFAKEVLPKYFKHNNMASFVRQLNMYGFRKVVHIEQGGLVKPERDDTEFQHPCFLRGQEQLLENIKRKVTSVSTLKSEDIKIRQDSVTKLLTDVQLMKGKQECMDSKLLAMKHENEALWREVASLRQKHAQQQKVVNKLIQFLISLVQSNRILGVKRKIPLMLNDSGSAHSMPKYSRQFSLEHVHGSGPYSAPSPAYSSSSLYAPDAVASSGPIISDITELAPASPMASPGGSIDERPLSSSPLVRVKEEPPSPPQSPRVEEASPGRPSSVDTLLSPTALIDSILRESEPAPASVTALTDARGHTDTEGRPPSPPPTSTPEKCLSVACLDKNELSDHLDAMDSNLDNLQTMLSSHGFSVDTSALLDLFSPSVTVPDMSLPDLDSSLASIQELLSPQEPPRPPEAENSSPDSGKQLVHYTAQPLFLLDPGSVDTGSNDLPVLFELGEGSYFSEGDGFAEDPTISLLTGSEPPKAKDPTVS
# Outline: as §1
# SPIC = target: T2, SPIC (Homo sapiens, UniProt Q8N5J4 1-248); settings: protein: recombinant; tags: N-terminal GST; dsDNA, one strand shown
# T2 sequence: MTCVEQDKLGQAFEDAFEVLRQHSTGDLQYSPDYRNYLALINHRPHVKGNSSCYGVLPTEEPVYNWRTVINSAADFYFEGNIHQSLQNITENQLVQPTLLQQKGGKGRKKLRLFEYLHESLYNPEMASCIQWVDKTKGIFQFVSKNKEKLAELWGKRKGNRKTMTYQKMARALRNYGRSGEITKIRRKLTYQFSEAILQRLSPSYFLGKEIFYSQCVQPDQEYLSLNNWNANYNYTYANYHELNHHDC
# Outline: as §1
# ELF4 = ELF4 (Homo sapiens, UniProt Q99607 1-663); settings: protein: recombinant; tags: N-terminal GST; dsDNA, one strand shown
# Sequence of ELF4 (Q99607 whole entry): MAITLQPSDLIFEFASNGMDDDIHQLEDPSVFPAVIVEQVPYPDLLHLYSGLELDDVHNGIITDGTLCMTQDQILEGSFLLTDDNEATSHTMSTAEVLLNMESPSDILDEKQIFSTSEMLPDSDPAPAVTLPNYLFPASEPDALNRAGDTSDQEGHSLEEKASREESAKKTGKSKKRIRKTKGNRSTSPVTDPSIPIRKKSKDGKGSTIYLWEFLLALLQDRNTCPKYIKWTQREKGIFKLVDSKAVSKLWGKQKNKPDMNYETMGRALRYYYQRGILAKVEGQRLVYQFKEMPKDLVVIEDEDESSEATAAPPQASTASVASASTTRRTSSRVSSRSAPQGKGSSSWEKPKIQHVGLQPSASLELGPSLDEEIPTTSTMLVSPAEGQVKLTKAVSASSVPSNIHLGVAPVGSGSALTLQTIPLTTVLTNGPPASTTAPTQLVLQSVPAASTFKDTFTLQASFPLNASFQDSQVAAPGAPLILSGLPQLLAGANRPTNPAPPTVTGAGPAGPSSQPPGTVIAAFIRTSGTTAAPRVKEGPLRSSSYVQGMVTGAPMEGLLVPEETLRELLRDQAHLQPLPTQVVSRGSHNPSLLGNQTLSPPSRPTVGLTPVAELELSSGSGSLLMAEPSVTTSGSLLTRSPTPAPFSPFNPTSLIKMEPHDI
# Outline: as §1
# ELK4 = target: T3, ELK4 (Homo sapiens, UniProt P28324-2 1-405); settings: protein: recombinant; tags: N-terminal GST; dsDNA, one strand shown
# T3 sequence: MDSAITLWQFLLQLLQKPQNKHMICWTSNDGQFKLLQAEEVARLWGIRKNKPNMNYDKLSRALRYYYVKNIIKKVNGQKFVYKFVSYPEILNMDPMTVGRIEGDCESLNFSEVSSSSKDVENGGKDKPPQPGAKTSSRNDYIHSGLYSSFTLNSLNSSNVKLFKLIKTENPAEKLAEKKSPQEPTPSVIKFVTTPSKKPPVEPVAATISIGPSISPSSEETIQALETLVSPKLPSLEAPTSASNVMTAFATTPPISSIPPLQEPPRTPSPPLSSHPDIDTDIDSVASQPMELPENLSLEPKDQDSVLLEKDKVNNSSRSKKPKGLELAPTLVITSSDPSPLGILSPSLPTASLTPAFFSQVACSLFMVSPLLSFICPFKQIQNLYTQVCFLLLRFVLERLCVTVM
# Outline: as §1
# ETV2 = target: T4, ETV2 (Homo sapiens, UniProt O00321 1-342); settings: protein: recombinant; tags: N-terminal GST; dsDNA, one strand shown
# T4 sequence: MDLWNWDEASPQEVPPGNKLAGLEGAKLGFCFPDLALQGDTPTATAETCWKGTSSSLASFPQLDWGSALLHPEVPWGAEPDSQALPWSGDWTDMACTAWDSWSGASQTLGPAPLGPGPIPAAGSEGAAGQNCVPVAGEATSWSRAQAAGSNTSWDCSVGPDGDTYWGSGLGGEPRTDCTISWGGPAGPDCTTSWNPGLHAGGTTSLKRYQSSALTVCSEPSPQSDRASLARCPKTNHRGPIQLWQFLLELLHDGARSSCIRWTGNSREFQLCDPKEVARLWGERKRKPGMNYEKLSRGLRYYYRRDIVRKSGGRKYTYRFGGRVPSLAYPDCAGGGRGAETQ
# Outline: as §1
# ELF3 = target: T5, ELF3 (Homo sapiens, UniProt P78545 1-371); settings: protein: recombinant; tags: N-terminal GST; dsDNA, one strand shown
# T5 sequence: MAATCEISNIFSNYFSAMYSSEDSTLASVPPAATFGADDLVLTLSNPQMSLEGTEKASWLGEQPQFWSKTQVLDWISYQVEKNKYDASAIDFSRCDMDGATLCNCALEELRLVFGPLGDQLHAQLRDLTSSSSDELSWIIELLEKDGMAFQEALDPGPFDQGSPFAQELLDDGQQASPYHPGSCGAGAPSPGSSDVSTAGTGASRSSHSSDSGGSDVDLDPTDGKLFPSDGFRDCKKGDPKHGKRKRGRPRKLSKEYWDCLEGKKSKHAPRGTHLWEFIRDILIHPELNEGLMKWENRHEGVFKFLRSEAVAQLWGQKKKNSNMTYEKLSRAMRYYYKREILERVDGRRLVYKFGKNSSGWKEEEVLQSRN
# Outline: as §1
# CRX = CRX (Homo sapiens, UniProt O43186 1-299); settings: protein: recombinant; tags: N-terminal GST; dsDNA, one strand shown
# Sequence of CRX (O43186 whole entry): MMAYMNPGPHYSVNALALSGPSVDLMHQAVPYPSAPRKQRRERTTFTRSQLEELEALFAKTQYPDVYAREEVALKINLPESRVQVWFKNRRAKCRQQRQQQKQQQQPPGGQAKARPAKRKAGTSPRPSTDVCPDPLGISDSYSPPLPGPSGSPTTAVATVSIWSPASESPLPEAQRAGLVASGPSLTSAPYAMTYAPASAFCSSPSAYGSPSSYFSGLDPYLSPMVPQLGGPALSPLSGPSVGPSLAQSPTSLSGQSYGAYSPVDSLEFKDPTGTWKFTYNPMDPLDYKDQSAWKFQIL
# Outline: as §1
# ETV1 = ETV1 (Homo sapiens, UniProt P50549 1-477); settings: protein: recombinant; tags: N-terminal GST; dsDNA, one strand shown
# Sequence of ETV1 (P50549 whole entry): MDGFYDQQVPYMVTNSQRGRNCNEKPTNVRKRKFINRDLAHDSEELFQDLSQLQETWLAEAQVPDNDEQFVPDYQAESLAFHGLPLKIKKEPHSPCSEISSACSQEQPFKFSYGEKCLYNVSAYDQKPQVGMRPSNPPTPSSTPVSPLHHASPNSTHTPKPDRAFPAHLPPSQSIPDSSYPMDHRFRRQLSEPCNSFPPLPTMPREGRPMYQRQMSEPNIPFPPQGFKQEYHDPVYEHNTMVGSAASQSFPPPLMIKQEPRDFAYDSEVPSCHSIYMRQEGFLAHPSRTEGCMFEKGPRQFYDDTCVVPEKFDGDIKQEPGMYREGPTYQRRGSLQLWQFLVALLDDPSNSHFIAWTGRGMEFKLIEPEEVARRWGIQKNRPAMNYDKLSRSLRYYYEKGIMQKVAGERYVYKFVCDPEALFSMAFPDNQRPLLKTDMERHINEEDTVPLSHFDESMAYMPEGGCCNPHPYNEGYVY
# Outline: as §1
# ERF = target: T6, ERF (Homo sapiens, UniProt P50548 1-548); settings: protein: recombinant; tags: N-terminal GST; dsDNA, one strand shown
# T6 sequence: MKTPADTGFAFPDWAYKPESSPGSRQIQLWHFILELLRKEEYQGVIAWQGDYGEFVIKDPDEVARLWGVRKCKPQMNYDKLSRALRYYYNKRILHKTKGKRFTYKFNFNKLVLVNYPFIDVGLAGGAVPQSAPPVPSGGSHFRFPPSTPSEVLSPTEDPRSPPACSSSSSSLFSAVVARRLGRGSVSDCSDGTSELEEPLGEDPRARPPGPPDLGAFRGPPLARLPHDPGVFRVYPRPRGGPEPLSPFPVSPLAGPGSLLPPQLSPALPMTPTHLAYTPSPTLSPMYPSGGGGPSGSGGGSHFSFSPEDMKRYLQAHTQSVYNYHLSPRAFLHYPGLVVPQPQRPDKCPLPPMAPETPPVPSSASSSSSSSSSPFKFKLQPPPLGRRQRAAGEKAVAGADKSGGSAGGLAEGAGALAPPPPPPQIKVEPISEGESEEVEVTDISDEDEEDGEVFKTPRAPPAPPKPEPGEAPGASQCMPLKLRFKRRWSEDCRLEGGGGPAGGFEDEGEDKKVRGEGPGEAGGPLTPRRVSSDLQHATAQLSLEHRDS
# Outline: as §1
# ETV3L = target: T7, ETV3L (Homo sapiens, UniProt Q6ZN32 1-361); settings: protein: recombinant; tags: N-terminal GST; dsDNA, one strand shown
# T7 sequence: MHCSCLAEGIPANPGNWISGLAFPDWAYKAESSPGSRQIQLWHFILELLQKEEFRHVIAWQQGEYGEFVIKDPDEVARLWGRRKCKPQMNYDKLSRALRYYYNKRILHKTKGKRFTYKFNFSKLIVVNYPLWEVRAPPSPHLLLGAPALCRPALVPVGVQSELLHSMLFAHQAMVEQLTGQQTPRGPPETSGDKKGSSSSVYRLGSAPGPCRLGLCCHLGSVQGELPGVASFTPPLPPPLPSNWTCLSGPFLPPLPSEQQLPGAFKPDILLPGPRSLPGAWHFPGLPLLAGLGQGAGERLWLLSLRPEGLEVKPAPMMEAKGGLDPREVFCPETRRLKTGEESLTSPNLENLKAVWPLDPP
# Outline: as §1
# ETS2 = target: T8, ETS2 (Homo sapiens, UniProt P15036 1-469); settings: protein: recombinant; tags: N-terminal GST; dsDNA, one strand shown
# T8 sequence: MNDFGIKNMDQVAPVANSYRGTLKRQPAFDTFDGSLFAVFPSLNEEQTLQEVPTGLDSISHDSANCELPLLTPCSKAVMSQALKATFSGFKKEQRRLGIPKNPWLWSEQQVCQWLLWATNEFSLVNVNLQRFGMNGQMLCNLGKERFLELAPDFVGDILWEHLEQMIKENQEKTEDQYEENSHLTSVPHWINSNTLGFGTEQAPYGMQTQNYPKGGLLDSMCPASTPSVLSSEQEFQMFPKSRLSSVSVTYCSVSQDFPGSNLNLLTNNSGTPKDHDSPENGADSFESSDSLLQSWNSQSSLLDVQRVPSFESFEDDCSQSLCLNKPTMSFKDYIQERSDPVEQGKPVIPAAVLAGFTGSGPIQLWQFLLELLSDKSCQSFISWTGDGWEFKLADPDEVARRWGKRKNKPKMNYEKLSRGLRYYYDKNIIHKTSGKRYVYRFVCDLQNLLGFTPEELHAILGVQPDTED
# Outline: as §1
# SPDEF = target: T9, SPDEF (Homo sapiens, UniProt O95238 1-335); settings: protein: recombinant; tags: N-terminal GST; dsDNA, one strand shown
# T9 sequence: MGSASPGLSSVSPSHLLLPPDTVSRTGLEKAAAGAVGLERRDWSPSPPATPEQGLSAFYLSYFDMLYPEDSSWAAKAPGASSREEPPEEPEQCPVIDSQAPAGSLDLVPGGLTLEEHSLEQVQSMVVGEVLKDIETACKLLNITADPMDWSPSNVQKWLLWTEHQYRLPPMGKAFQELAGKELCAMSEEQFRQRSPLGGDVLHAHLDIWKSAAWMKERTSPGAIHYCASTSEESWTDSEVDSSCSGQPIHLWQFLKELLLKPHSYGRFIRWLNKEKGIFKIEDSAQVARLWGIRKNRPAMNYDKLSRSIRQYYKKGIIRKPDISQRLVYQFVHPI
# Outline: as §1
# ETV7 = target: T10, ETV7 (Homo sapiens, UniProt Q9Y603 1-341); settings: protein: recombinant; tags: N-terminal GST; dsDNA, one strand shown
# T10 sequence: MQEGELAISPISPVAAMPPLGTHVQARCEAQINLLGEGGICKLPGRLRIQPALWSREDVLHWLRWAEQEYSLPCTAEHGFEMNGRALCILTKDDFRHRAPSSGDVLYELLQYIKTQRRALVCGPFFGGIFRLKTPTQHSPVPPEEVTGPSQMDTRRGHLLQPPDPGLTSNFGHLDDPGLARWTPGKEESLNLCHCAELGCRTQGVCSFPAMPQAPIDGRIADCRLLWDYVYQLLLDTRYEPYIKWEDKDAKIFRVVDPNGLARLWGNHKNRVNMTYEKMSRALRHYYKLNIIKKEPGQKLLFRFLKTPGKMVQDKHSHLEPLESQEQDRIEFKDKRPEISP
# Outline: as §1
# ELF5 = target: T11, ELF5 (Homo sapiens, UniProt Q9UKW6-2 1-255); settings: protein: recombinant; tags: N-terminal GST; dsDNA, one strand shown
# T11 sequence: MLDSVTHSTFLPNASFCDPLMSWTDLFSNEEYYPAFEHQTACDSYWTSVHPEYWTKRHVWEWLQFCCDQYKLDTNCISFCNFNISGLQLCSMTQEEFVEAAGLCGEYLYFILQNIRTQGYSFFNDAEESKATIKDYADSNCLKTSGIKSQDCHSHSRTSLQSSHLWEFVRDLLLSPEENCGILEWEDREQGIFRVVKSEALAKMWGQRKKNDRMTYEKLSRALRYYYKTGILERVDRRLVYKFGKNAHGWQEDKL
# Outline: as §1
# ETV3 = target: T12, ETV3 (Homo sapiens, UniProt P41162-2 1-143); settings: protein: recombinant; tags: N-terminal GST; dsDNA, one strand shown
# T12 sequence: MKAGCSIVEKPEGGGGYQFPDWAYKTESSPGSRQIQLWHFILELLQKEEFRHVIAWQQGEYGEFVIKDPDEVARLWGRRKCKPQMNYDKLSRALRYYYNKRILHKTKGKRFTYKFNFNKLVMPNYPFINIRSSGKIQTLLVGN
# Outline: as §1
# ETV6 = ETV6 (Homo sapiens, UniProt P41212 1-452); settings: protein: recombinant; tags: N-terminal GST; dsDNA, one strand shown
# Sequence of ETV6 (P41212 whole entry): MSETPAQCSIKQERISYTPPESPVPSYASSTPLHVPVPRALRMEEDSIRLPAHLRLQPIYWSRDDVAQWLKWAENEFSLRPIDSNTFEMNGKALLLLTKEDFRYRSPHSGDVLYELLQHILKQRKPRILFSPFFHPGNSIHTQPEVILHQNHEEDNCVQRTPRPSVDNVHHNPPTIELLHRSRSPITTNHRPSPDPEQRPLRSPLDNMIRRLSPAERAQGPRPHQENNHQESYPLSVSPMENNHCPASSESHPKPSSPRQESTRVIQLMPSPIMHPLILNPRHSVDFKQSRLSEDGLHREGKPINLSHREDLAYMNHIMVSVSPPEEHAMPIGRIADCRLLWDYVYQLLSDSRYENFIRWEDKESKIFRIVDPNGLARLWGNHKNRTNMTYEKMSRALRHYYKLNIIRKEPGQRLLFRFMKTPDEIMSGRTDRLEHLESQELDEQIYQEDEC
# Outline: as §1
sequence,measurement,setting,value
CGCGCT,binding signal,FEV,"1.11 fold enrichment (6-mer frequency, TF over GST control)"
same,binding signal,ETV5,"1.17 fold enrichment (6-mer frequency, TF over GST control)"
same,binding signal,HSF1,"1.11 fold enrichment (6-mer frequency, TF over GST control)"
same,binding signal,SPIC,"1.31 fold enrichment (6-mer frequency, TF over GST control)"
same,binding signal,ELF4,"1.2 fold enrichment (6-mer frequency, TF over GST control)"
same,binding signal,ELK4,"1.21 fold enrichment (6-mer frequency, TF over GST control)"
same,binding signal,ETV2,"1.11 fold enrichment (6-mer frequency, TF over GST control)"
same,binding signal,ELF3,"1.05 fold enrichment (6-mer frequency, TF over GST control)"
same,binding signal,CRX,"1.06 fold enrichment (6-mer frequency, TF over GST control)"
same,binding signal,ETV1,"1.15 fold enrichment (6-mer frequency, TF over GST control)"
same,binding signal,ERF,"1.44 fold enrichment (6-mer frequency, TF over GST control)"
same,binding signal,ETV3L,"1.18 fold enrichment (6-mer frequency, TF over GST control)"
same,binding signal,ETS2,"1.25 fold enrichment (6-mer frequency, TF over GST control)"
same,binding signal,SPDEF,"1.14 fold enrichment (6-mer frequency, TF over GST control)"
same,binding signal,ETV7,"1.14 fold enrichment (6-mer frequency, TF over GST control)"
same,binding signal,ELF5,"1.11 fold enrichment (6-mer frequency, TF over GST control)"
same,binding signal,ETV3,"1.17 fold enrichment (6-mer frequency, TF over GST control)"
same,binding signal,ETV6,"1.15 fold enrichment (6-mer frequency, TF over GST control)"
